Compound activity as filed in PubChem.
This is a sample that favours compounds with a hit; in the whole collection about 2.9% have one here.
PAFAH1B2 FP inh: PAFAH1B2 enzyme inhibitors, primary screen, biochemical, fluorescence polarization, human; actives 1.2% (n = 340,000); recombinant PAFAH1B2, FP-rhodamine activity probe; Platelet-activating factor acetylhydrolase IB subunit alpha2 (Homo sapiens), P68402; inhibition, % at 3.39 µM;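 active = inhibition above the mean of all tested compounds plus 3 SD, cut at about 24% in these data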;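 note: 0% = enzyme with DMSO and 100% = wells lacking PAFAH1B2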
Target sequence (P68402 whole entry, looked up): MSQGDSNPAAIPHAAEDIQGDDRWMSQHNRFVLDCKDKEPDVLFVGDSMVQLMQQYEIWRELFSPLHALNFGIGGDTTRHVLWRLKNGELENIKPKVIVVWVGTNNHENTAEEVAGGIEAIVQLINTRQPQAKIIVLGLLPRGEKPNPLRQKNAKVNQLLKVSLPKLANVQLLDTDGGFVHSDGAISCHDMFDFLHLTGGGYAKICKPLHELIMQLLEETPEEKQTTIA
pPAFAH FP inh: pPAFAH enzyme inhibitors, primary screen, biochemical, fluorescence polarization, human; recombinant pPAFAH, FP-rhodamine probe fluorescence polarization; inhibition, % at 3.39 µM; actives 1.5% (n = 330,000); AID 463082, 2010;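 active = inhibition above the mean inhibition across the screen plus 3 SD, cut at about 25% in these data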;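 note: inhibitors block binding of the rhodamine activity-based probe so polarization drops; 0% = enzyme with DMSO and 100% = wells lacking pPAFAH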
PME-1 inh: PME-1 inhibitors via competitive probe labeling, primary screen, biochemical, fluorescence polarization, FP-Rh probe, HTS | Protein phosphatase methylesterase 1 (Homo sapiens), Q9Y570 | recombinant PME-1 | inhibition, % at 5.9 µM | actives 0.53% (n = 320,000) | AID 2130, 2009;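 active = inhibition above the campaign mean of all compounds plus 3 SD, cut at about 26% in these data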;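 note: competitive labeling of PME-1 active site by serine hydrolase directed probe; 0% = PME-1 with DMSO and 100% = wells lacking PME-1 enzyme; inhibitors block probe labeling so polarization falls and inhibition rises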
Target sequence (Q9Y570 whole entry, looked up): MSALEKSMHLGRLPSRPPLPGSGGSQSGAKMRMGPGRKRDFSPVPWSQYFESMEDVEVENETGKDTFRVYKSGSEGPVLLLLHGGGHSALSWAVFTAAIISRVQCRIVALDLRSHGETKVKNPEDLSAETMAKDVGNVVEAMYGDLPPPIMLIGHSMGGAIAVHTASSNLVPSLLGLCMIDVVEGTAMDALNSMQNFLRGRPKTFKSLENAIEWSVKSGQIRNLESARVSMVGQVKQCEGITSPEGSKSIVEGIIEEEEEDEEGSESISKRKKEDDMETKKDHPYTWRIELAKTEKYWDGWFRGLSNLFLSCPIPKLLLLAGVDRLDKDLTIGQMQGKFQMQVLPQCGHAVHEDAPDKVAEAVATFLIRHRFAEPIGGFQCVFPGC
Fam108B inh: mouse Fam108B serine hydrolase inhibitors, primary screen, counter-screen for RBBP9 inhibitor project, biochemical, fluorescence polarization; recombinant Fam108B, FP-Rh probe fluorescence polarization; inhibition, % at 9.51 µM; actives 0.33% (n = 300,000); AID 1947, 2009;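 active = inhibition above the screen mean inhibition plus 3 SD, computed separately per campaign, cut at about 18% in these data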;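 note: inhibitors lower polarization as less probe binds the enzyme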
PAFAH2 inh: PAFAH2 enzyme inhibitors, primary screen, biochemical, fluorescence polarization, human. recombinant PAFAH2, FP-rhodamine activity probe. inhibition, % at 3.39 µM. actives 0.99% (n = 340,000);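 active = inhibition above the mean over all tested compounds plus 3 SD, cut at about 30% in these data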;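 note: inhibitors block probe labeling of enzyme so polarization drops; 0% = enzyme with DMSO and 100% = wells lacking PAFAH2 protein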
PAFAH1B3 FP inh: PAFAH1B3 enzyme inhibitors, primary screen, biochemical, fluorescence polarization, human | Platelet-activating factor acetylhydrolase IB subunit alpha1 (Homo sapiens), Q15102 | recombinant PAFAH1B3, FP-rhodamine probe | inhibition, % at 3.39 µM | actives 0.28% (n = 340,000) | AID 492972, 2010;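 active = inhibition above the screen-wide average of all tested compounds plus 3 SD, cut at about 25% in these data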;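 note: 0% = enzyme with DMSO only and 100% = wells lacking PAFAH1B3 protein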
pPAFAH FP conf: pPAFAH (PLA2G7) enzyme inhibitors, confirmation, biochemical, fluorescence polarization, human; shares compounds with pPAFAH FP inh; recombinant pPAFAH, FP-Rh probe fluorescence polarization; inhibition, % at 3.39 µM; actives 72% (n = 2,300);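 active = mean inhibition of the triplicate above the hit cutoff set for the earlier primary screen, cut at about 25% in these data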;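 note: 0% = enzyme with DMSO and 100% = wells lacking pPAFAH enzyme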
Starred values were filed as active, the others as inactive.

Results for CSC1=NC2(C[C@H]2c2ccccc2)C(=O)N1C (stereo partly specified) ?
PAFAH1B2 FP inh: 8.1; pPAFAH FP inh: 3.9; PME-1 inh: -6.1; Fam108B inh: 0.9; PAFAH2 inh: 8.4; PAFAH1B3 FP inh: 12.4

Results for O=C(CSc1nc2ccccc2o1)NC1CCCC1 ?
PAFAH1B2 FP inh: 7.3; pPAFAH FP inh: 3.6; PME-1 inh: 6.8; Fam108B inh: 0.2; PAFAH2 inh: 1.6; PAFAH1B3 FP inh: 2.6

How did COc1cc(C(=O)NCCCN2CCCC2=O)cc(Br)c1OCc1ccccc1 do in these assays?
PAFAH1B2 FP inh: -1.2; pPAFAH FP inh: 79.4*; PME-1 inh: -4.5; PAFAH2 inh: -11.3; PAFAH1B3 FP inh: -6.8; pPAFAH FP conf: 8.7

How did CC(C)C(C)(C#N)NC(=O)COC(=O)C1CCN(S(=O)(=O)c2ccc3c(c2)OCCO3)CC1 (stereo unspecified) do in these assays?
PAFAH1B2 FP inh: -4.5; PAFAH2 inh: 9.2; PAFAH1B3 FP inh: 1.7

How did COc1cc2cc(Oc3ccc4ccc(=O)oc4c3)c(=O)oc2cc1O[C@@H]1O[C@H](CO)[C@@H](O)[C@H](O)[C@H]1O do in these assays?
PAFAH1B2 FP inh: 8.2; pPAFAH FP inh: 49.8*; PAFAH2 inh: 14.9; PAFAH1B3 FP inh: 19.7; pPAFAH FP conf: 17.6

Results for Cc1ccccc1-n1c(SCC(=O)N2CCOCC2)nc(O)cc1=O ?
PAFAH1B2 FP inh: -0.2; pPAFAH FP inh: 38.6*; PME-1 inh: 4.5; Fam108B inh: 1.4; PAFAH2 inh: 4.8; PAFAH1B3 FP inh: 1.8; pPAFAH FP conf: 8.2

Results for Cc1ccccc1C(=O)N1CC(=O)Nc2ccc(F)cc2C1c1ccc(F)cc1 (stereo unspecified) ?
PAFAH1B2 FP inh: 2.4; pPAFAH FP inh: -2.0; PME-1 inh: 11.2; Fam108B inh: -2.6; PAFAH2 inh: 3.9; PAFAH1B3 FP inh: 1.2

Results for C(=Nc1cccc2c(N=Cc3ccco3)cccc12)c1ccco1 ?
PAFAH1B2 FP inh: 6.8; pPAFAH FP inh: 44.6*; PME-1 inh: 6.1; Fam108B inh: 10.0; PAFAH2 inh: 6.3; PAFAH1B3 FP inh: 11.4; pPAFAH FP conf: 3.2

What do the screens show for `COc1ccc(Cl)cc1NC(=O)c1noc(C)c1[N+](=O)[O-]`?
PAFAH1B2 FP inh: 3.0; pPAFAH FP inh: 0.9; PME-1 inh: 3.1; Fam108B inh: 1.8; PAFAH2 inh: 6.1; PAFAH1B3 FP inh: 5.7

Results for COc1ccc(C(=O)NCCS(=O)(=O)NCc2ccc3c(c2)OCO3)cc1 ?
PAFAH1B2 FP inh: 2.4; pPAFAH FP inh: 38.9*; PME-1 inh: -3.7; Fam108B inh: 1.3; PAFAH2 inh: 11.4; PAFAH1B3 FP inh: 2.6; pPAFAH FP conf: -3.2

What do the screens show for `O=C(CN1C(=O)CSC1=O)NCc1ccccc1`?
PAFAH1B2 FP inh: -0.3; pPAFAH FP inh: 78.4*; PME-1 inh: -1.0; Fam108B inh: -1.4; PAFAH2 inh: -7.7; PAFAH1B3 FP inh: 1.4; pPAFAH FP conf: -6.8

Results for N=C1SC(c2ccccc2)C(=O)N1c1ncc(Cc2ccccc2)s1 (stereo unspecified) ?
PAFAH1B2 FP inh: 34.3*; pPAFAH FP inh: 39.0*; PME-1 inh: 8.3; Fam108B inh: 1.3; PAFAH2 inh: 28.1; PAFAH1B3 FP inh: 3.2; pPAFAH FP conf: 44.2*

Results for CCOc1cc(/C=C(\C#N)c2[nH]nc(N)c2C#N)ccc1O ?
PAFAH1B2 FP inh: 7.0; pPAFAH FP inh: 37.0*; PME-1 inh: 12.1; Fam108B inh: 9.9; PAFAH2 inh: 3.0; PAFAH1B3 FP inh: 11.9; pPAFAH FP conf: 15.8

What do the screens show for `COc1cc([N+](=O)[O-])ccc1-c1ccc(/C=N/NC(N)=O)o1`?
PAFAH1B2 FP inh: 0.1; pPAFAH FP inh: 67.1*; PME-1 inh: 2.1; Fam108B inh: 0.2; PAFAH2 inh: -1.1; PAFAH1B3 FP inh: 7.9; pPAFAH FP conf: -5.2

How did COc1ccc(/C=N/NC(=O)c2ccc(-c3ccccc3)cc2)cc1O do in these assays?
PAFAH1B2 FP inh: -1.4; pPAFAH FP inh: 8.4; PME-1 inh: -1.5; Fam108B inh: 2.9; PAFAH2 inh: -3.5; PAFAH1B3 FP inh: -12.5

What do the screens show for `CCCCCCCCCCCCCCCC[n+]1cccc2ccccc21`?
PAFAH1B2 FP inh: -7.5; pPAFAH FP inh: 56.5*; PME-1 inh: 9.2; Fam108B inh: 12.6; PAFAH2 inh: -3.4; PAFAH1B3 FP inh: -1.1; pPAFAH FP conf: 32.6*

What do the screens show for `O=C(COC(=O)c1ccc2c(c1Cl)C(=O)c1ccccc1C2=O)NC1CC1`?
PAFAH1B2 FP inh: -0.1; pPAFAH FP inh: 53.6*; PME-1 inh: 15.1; Fam108B inh: 3.6; PAFAH2 inh: 34.2*; PAFAH1B3 FP inh: 8.2; pPAFAH FP conf: 43.8*

How did COc1cccc(NC(=O)CN(C)C(=O)c2ccc(NS(=O)(=O)c3ccc(F)cc3)cc2)c1 do in these assays?
PAFAH1B2 FP inh: 0.7; pPAFAH FP inh: 3.9; PME-1 inh: -0.5; PAFAH2 inh: 4.2; PAFAH1B3 FP inh: 6.5

Results for O=C(Oc1nsnc1N1CCOCC1)N1CCOCC1 ?
PAFAH1B2 FP inh: 5.1; pPAFAH FP inh: 84.9*; PME-1 inh: -2.8; Fam108B inh: -1.0; PAFAH2 inh: 30.7*; PAFAH1B3 FP inh: 5.2; pPAFAH FP conf: 89.1*

What do the screens show for `CCOC(=O)CN(C(=O)COc1nc(-c2ccccc2)cc(C)c1C#N)c1ccccc1C`?
pPAFAH FP inh: -2.6; PME-1 inh: 5.1; Fam108B inh: -5.3

How did CC(C)C(NC(=O)c1c(F)cccc1F)C(=O)N1CCN(c2ccccc2F)CC1 (stereo unspecified) do in these assays?
PAFAH1B2 FP inh: -0.2; pPAFAH FP inh: -1.4; PME-1 inh: 3.0; Fam108B inh: 5.8; PAFAH2 inh: 8.2; PAFAH1B3 FP inh: -2.4

How did N#Cc1c(-c2cccc(Br)c2)cc(-c2ccco2)[nH]c1=O do in these assays?
PAFAH1B2 FP inh: 4.8; pPAFAH FP inh: 45.3*; PME-1 inh: -0.8; Fam108B inh: -2.7; PAFAH2 inh: 23.0; PAFAH1B3 FP inh: 7.0; pPAFAH FP conf: 32.2*

What do the screens show for `CCCc1cc(=O)[nH]c2nnc(SCC(=O)NCc3ccc4c(c3)OCO4)n12`?
PAFAH1B2 FP inh: 6.0; pPAFAH FP inh: -1.6; PME-1 inh: -1.8; Fam108B inh: 5.7; PAFAH2 inh: -3.3; PAFAH1B3 FP inh: -0.4
